Where “and” joins values, the source holds several entries; their conditions need not be identical. Equal values may be shown once. The panel holds about 83,000 compounds, 20% with a hit somewhere; the sample as a whole holds those more often.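 Single-concentration screen, 48 h exposure, 96-well plates. Endpoint: percent growth. Below 10 = active.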 Unmarked numbers belong to inactive results. Calls of active or inactive are those of the source.
Each molecule was assayed on MDA-MB-468 breast (assay: NCI-60 one-dose screen, 48 h (100 = growth as untreated, 0 = no growth, -100 = all killed)). Details: 10 µM unless noted.

In order of falling growth:
1. NC1C(N)C(N)C1N (stereo unspecified)  122%
2. S=c1nn[nH]c2ccccc12  117%
3. COc1ccccc1/C=N/NC1=NC2C(N1)N(C)C(=O)N2C (stereo unspecified)  106%
4. O=C(NC1CCCCC1)c1ccc(Cl)cc1  104%
5. CC(=O)c1ccc2c(c1)CCN2  104%
6. CCC(C)(CC)c1ccc(O)c(C)c1  101%
7. COc1ccc(/C=C2\Oc3cc(OCCN4CCCC4)ccc3C2=O)c(OC)c1  86.5%
8. CC(C)CNCC(=O)Nc1ccc(Cc2ccc(NC(=O)CNCC(C)C)cc2)cc1  79.5%
9. CN(C)c1cccc2c(S(=O)(=O)Nc3cccc(-c4csc(NC(=O)CCCCCN5CCN(CCO)CC5)n4)c3)cccc12  79.3%
10. O=[N+]([O-])c1cccc(N=NNc2cccc([N+](=O)[O-])c2)c1  57.9%
11. O=C(Nc1ccc(Cl)c([N+](=O)[O-])c1)Nc1nc2ccccc2s1  40.6%
12. c1ccc(C2CC(c3cccc(Nc4ccncc4)c3)=NN2c2ccccc2)cc1 (stereo unspecified)  24.2%

With `COc1ccc(C(CC(=O)c2ccc3c(c2)OCO3)C(=O)O)cc1OC` (stereo unspecified) the growth was 114% and 103%.
For `COc1ccc2nc(NCCCNCCO)c3sc4ccc(F)cc4c(=O)c3c2c1`, the growth was -31.6% (active).
For `c1ccc2nc(Cn3c[n+](Cc4ccc5ccccc5n4)c4ccccc43)ccc2c1`, the growth was -19.3% (active).
With `FC(F)(F)c1cccc(Nc2nc3ccccc3nc2Nc2cccc(C(F)(F)F)c2)c1` the growth was -12.9% (active).

— PubChem BioAssay (NCI)
